The results in this text go back to PubChem BioAssay (NCATS).

Values joined by “and” are separate entries in the source; they are usually repeats but may differ in a detail not shown here. Identical values can stand only once.

The first experiment can be described thus: qHTS profiling for inhibitors of Plasmodium falciparum (HB3) proliferation (AID 743324).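 Also: 100% = DMSO vehicle wells and 0% = artemisinin-treated control wells.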 The conditions noted are these: Plasmodium falciparum HB3 blood-stage proliferation; at 28.7 µM (top of the series). Put shortly:
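P. falciparum HB3 grown in erythrocytes (0.3% parasitemia, 2.5% hematocrit final) with compound for 72 h at 37 C, 5% CO2. Parasite DNA detected by SYBR Green after saponin/triton lysis overnight; normalized to 0.29 uM artemisinin and DMSO.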
In the case of `O=C(O)C(=O)c1cn(Cc2ccccc2)c2ccc(-c3ccc(OC(F)(F)F)cc3)cc12`, the remaining proliferation (% of control), lower = more inhibition is 30.7%.
Still for that read-out and setting: with `COC1(CS(=O)c2ccccc2)CCN(CCc2c[nH]c3ccc(F)cc23)CC1` (centres undefined) the figure was 10%.
Take `Oc1cc(Cl)ccc1Oc1ccc(Cl)cc1Cl`: the remaining proliferation (% of control), lower = more inhibition was 1.17%.
On to `C[C@@H]1[C@@H](CC(C[C@H]2O[C@@H]3O[C@]4(C)CC[C@@H]5[C@H](C)CC[C@@H]([C@H]2C)[C@@]35OO4)C[S+](=O)([O-])c2ccc(COC(=O)N(C)C)cc2)O[C@@H]2O[C@]3(C)CC[C@H]4[C@H](C)CC[C@@H]1[C@@]24OO3` (some centres undefined), for which the remaining proliferation (% of control), lower = more inhibition is 0.323%.
Still for that read-out and setting: with `CCCCC/C=C\C/C=C\C/C=C\C/C=C\CCCC(=O)NC1CC1` the figure was 3.08%; with `COc1ccc(C(=O)c2c(C)n(CCN3CCOCC3)c3ccccc23)cc1`, 94.6%; with `CNC(=O)N1N=C(c2ccc(N)cc2)c2cc3c(cc2CC1C)OCO3` (centres undefined), 83.9%.
For `CC(O)(CS(=O)(=O)c1ccc(F)cc1)C(=O)Nc1ccc(C#N)c(C(F)(F)F)c1` (centres undefined), the remaining proliferation (% of control), lower = more inhibition stood at 70.9%.
As for `CNC(=O)c1ccc(N2C(=S)N(c3ccc(C#N)c(C(F)(F)F)c3)C(=O)C23CCC3)cc1F`, the remaining proliferation (% of control), lower = more inhibition was 43.8%.
On to `COC[C@H]1OC(=O)c2coc3c2[C@@]1(C)C1=C(C3=O)C2CCC(=O)[C@@]2(C)C[C@H]1OC(C)=O` (some centres undefined), for which the remaining proliferation (% of control), lower = more inhibition worked out at 74%.
On the same count and under the same terms, with `CN(C)CCN(C)CCc1ccc(Cl)c(Cl)c1` the figure was 36.8%; with `C[C@@H]1[C@@H](C(=O)C[C@H]2O[C@@H]3O[C@]4(C)CC[C@@H]5[C@H](C)CC[C@@H]([C@H]2C)[C@@]35OO4)O[C@@H]2O[C@]3(C)CC[C@H]4[C@H](C)CC[C@@H]1[C@@]24OO3`, 0.763%; with `COc1cc([C@@H]2c3cc4c(cc3[C@H](O)[C@H]3COC(=O)[C@H]23)OCO4)cc(OC)c1OC`, 5.53% and 99%.
Same read-out and setting: under `Cc1cc(SCc2sc(-c3ccc(C(F)(F)F)c(F)c3)nc2C)ccc1OCC(=O)O` stands 82.6%; under `Cc1sc2c(c1C)C(c1ccc(Cl)cc1)=N[C@@H](CC(=O)OC(C)(C)C)c1nnc(C)n1-2`, -1.43%; under `CC1=C2C[C@@H]3[C@@H](CC=C4C[C@@H](O)CC[C@@]43C)[C@@H]2CC[C@]12O[C@H]1C[C@H](C)CN[C@H]1[C@H]2C`, 5.81%.

A further experiment can be described thus: qHTS profiling of the MIPE4 collection as inhibitors of Plasmodium falciparum (3D7) proliferation (AID 743344).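 Also: scaled between DMSO vehicle wells and 0.29 µM artemisinin as full inhibition.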 The note with it: P. falciparum 3D7 in erythrocytes, SYBR Green DNA fluorescence, 72 h; at 28.5 µM (top of the series) unless noted. The procedure, abridged: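 Erythrocytes infected with P. falciparum (0.3% parasitemia, 2.5% hematocrit) incubated with compounds 72 h at 37 C, 5% CO2. Lysis with saponin/Triton buffer containing SYBR Green I, overnight at room temperature in the dark; DNA fluorescence (485/535 nm) normalised to 0.29 uM artemisinin and DMSO.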
Background: qHTS replaces the single test concentration by a dilution series.
In turn, `O=C(O)C(=O)c1cn(Cc2ccccc2)c2ccc(-c3ccc(OC(F)(F)F)cc3)cc12` came in with a parasite growth, % of DMSO control of 222%.
For `COC1(CS(=O)c2ccccc2)CCN(CCc2c[nH]c3ccc(F)cc23)CC1` (centres undefined), the parasite growth, % of DMSO control was 36.7%.
Consider `Oc1cc(Cl)ccc1Oc1ccc(Cl)cc1Cl`, for which the parasite growth, % of DMSO control was found to be 6.59%.
`C[C@@H]1[C@@H](CC(C[C@H]2O[C@@H]3O[C@]4(C)CC[C@@H]5[C@H](C)CC[C@@H]([C@H]2C)[C@@]35OO4)C[S+](=O)([O-])c2ccc(COC(=O)N(C)C)cc2)O[C@@H]2O[C@]3(C)CC[C@H]4[C@H](C)CC[C@@H]1[C@@]24OO3` (some centres undefined): the parasite growth, % of DMSO control turned out to be 25.5%.
Same read-out and setting: under `COc1ccc(C(=O)c2c(C)n(CCN3CCOCC3)c3ccccc23)cc1` stands 90.6%; under `CNC(=O)N1N=C(c2ccc(N)cc2)c2cc3c(cc2CC1C)OCO3` (centres undefined), 269%.
Same read-out and setting: under `Fc1ccc(C(OCCN2CCN(CCCc3ccccc3)CC2)c2ccc(F)cc2)cc1` stands 5.99%; under `CC(O)(CS(=O)(=O)c1ccc(F)cc1)C(=O)Nc1ccc(C#N)c(C(F)(F)F)c1` (centres undefined), 61.4%; under `CNC(=O)c1ccc(N2C(=S)N(c3ccc(C#N)c(C(F)(F)F)c3)C(=O)C23CCC3)cc1F`, 36.9%.
The same measure, in the same setting: with `O=c1[nH]c2ccccc2n1CCCN1CCC(n2c(=O)[nH]c3cc(Cl)ccc32)CC1` the figure was 26.8%.
`CN(C)CCN(C)CCc1ccc(Cl)c(Cl)c1` had a parasite growth, % of DMSO control of 50%.
Still for that read-out and setting: with `C[C@@H]1[C@@H](C(=O)C[C@H]2O[C@@H]3O[C@]4(C)CC[C@@H]5[C@H](C)CC[C@@H]([C@H]2C)[C@@]35OO4)O[C@@H]2O[C@]3(C)CC[C@H]4[C@H](C)CC[C@@H]1[C@@]24OO3` the figure was 20.5%.
Same read-out and setting: under `COc1cc([C@@H]2c3cc4c(cc3[C@H](O)[C@H]3COC(=O)[C@H]23)OCO4)cc(OC)c1OC` stands 11%.
On the same count and under the same terms, with `Cc1cc(SCc2sc(-c3ccc(C(F)(F)F)c(F)c3)nc2C)ccc1OCC(=O)O` the figure was 66.7%; with `C=C(C)[C@H]1Cc2c(ccc3c2O[C@@H]2COc4cc(OC)c(OC)cc4[C@@H]2C3=O)O1`, 86.6%; with `Cc1sc2c(c1C)C(c1ccc(Cl)cc1)=N[C@@H](CC(=O)OC(C)(C)C)c1nnc(C)n1-2`, 16.3%.
Take `CC1=C2C[C@@H]3[C@@H](CC=C4C[C@@H](O)CC[C@@]43C)[C@@H]2CC[C@]12O[C@H]1C[C@H](C)CN[C@H]1[C@H]2C`: the parasite growth, % of DMSO control came to 61.1%.
Regarding `Cn1c(CCCC(=O)O)nc2cc(N(CCCl)CCCl)ccc21`, the parasite growth, % of DMSO control was 97.1%.
